SF1 inhibitor: SF-1 (human) inhibition. CHO-K1 Gal4-SF-1 LBD luciferase reporter. 0.55% of 65,000 active. inhibition, % at 10 µM. Q13285;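 active means inhibition above the mean inhibition of all tested compounds plus 3 SD, cut at about 48% in these data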;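 further: 0% = SF-1 transfected cells with DMSO and 100% = mock-transfected cells lacking SF-1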
Target sequence (Q13285 whole entry, looked up, the tested form may be a part): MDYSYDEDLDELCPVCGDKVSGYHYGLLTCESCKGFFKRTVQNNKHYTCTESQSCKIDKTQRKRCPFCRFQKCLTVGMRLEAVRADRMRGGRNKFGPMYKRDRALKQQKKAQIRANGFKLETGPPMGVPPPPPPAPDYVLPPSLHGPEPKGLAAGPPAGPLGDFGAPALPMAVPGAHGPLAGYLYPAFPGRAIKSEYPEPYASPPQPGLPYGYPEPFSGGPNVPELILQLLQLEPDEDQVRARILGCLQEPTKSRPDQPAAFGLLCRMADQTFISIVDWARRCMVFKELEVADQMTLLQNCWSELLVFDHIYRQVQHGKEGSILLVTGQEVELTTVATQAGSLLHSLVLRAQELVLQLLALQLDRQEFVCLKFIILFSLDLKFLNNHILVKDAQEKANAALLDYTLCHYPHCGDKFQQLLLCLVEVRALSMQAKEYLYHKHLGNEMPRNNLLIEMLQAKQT
* marks the source's active call; other numbers are inactive results. Only a selection was taken, and hits are over-represented in it overall.

How did Cc1c(C(=O)Nc2ccccn2)oc2ccccc12 do in these assays?
SF1 inhibitor: -68.7

What do the screens show for `COc1cc2c(C#N)c(N3CCc4ccccc4C3)nc(N)c2c(N)n1`?
SF1 inhibitor: -8.0

Results for CC1CCCN(c2ncnc3c2cnn3-c2ccccc2)C1 (stereo not drawn) ?
SF1 inhibitor: 48.2*

Results for CCN1CCN(c2ncnc3c2cnn3-c2ccccc2)CC1 ?
SF1 inhibitor: -56.5

What do the screens show for `CCCOc1ccc([C@@H]2C3CN(C(=O)OCC)CC=C3C(C#N)=C(N)C2(C#N)C#N)cc1OC` (stereo partly drawn)?
SF1 inhibitor: 5.9

What do the screens show for `O=C(CN(CC1CCCO1)C(=O)Cn1nnc(-c2ccc(F)cc2)n1)NC1CCCCC1` (stereo not drawn)?
SF1 inhibitor: 3.2

How did COc1cc2c(O)c3c(c(-c4ccc5c(c4)OCO5)c2cc1OC)C(=O)OC3 do in these assays?
SF1 inhibitor: -35.9

What do the screens show for `CCSc1nnc(NC(=O)c2nn(C(C)C)c(=O)c3ccccc23)s1`?
SF1 inhibitor: 8.5

What do the screens show for `COC(=O)CCC(=O)c1oc2ccc(Cl)cc2c1NC(=O)CCCN1C(=O)c2ccccc2C1=O`?
SF1 inhibitor: 16.0

Results for O=C(CSc1nnnn1-c1ccccc1)Nc1nsc(-c2ccc(Cl)cc2)n1 ?
SF1 inhibitor: 88.0*

How did CCOc1ccc(NS(=O)(=O)c2ccc(SC)cc2)cc1 do in these assays?
SF1 inhibitor: 0.5

Results for CC1CCCN(c2ncnc3c2cnn3-c2ccc(Cl)cc2)C1 (stereo not drawn) ?
SF1 inhibitor: 85.5*

Results for COC(=O)C1=C(CN2CCCc3ccccc32)NC(=O)NC1c1ccc(F)cc1 (stereo not drawn) ?
SF1 inhibitor: 74.8*

How did Cn1c(=O)c2c(-c3ccccc3)n(Cc3cccnc3)cc2n(C)c1=O do in these assays?
SF1 inhibitor: -4.4

What do the screens show for `O=C(NCCCN1CCCC1)C1CCN(C(=O)c2cc3sccc3n2Cc2ccc(F)cc2)CC1`?
SF1 inhibitor: -34.6

What do the screens show for `COCCN(C(=O)Nc1ccccc1)c1ccccc1C`?
SF1 inhibitor: -4.6

How did CCS(=O)(=O)N1CCC(C(=O)NCCc2ccccc2)CC1 do in these assays?
SF1 inhibitor: -21.2

How did COc1cc(/C=N/O)ccc1OCc1ccc(C(=O)O)cc1 do in these assays?
SF1 inhibitor: 90.6*

How did COc1ccccc1-n1nnnc1SCC(=O)Nc1cc(C)on1 do in these assays?
SF1 inhibitor: 2.6

Results for Cc1ccnc(NC(=O)CCCOc2cc(=O)n(C)c3ccccc23)c1 ?
SF1 inhibitor: 59.0*

Results for COc1cccc(NC(=O)CSc2nnc(-c3cc(C)n(-c4ccccc4)c3C)o2)c1 ?
SF1 inhibitor: 66.8*

How did CCCCCCC1C(C#N)=C(N)OC2=C1C(=O)CC(C)(C)C2 (stereo not drawn) do in these assays?
SF1 inhibitor: -6.6

Results for Cc1cnc(C(=O)Nc2nnc(C(C)C)s2)cn1 ?
SF1 inhibitor: -68.5

Results for COc1ccc(N(CC(=O)Nc2cc(C)ccc2OC)S(=O)(=O)c2c(C)noc2C)cc1 ?
SF1 inhibitor: -53.6

Results for COc1ccc(-c2noc(-c3ccco3)n2)cc1OC ?
SF1 inhibitor: -50.5

What do the screens show for `O=C1c2ccccc2NC(c2cnc3ccccc3n2)N1O` (stereo not drawn)?
SF1 inhibitor: -42.7

How did COc1ccc(CCNS(=O)(=O)c2ccccc2)cc1OC do in these assays?
SF1 inhibitor: 13.0

How did Cc1cc(N2CCN(c3nc4ccccc4s3)CC2)n2ncnc2n1 do in these assays?
SF1 inhibitor: 55.4*

How did COc1ccc(CCNc2nnc(Sc3nnnn3-c3ccccc3)s2)cc1OC do in these assays?
SF1 inhibitor: 68.5*

Results for COCCNC(=O)COc1cccc(Oc2ccccc2)c1 ?
SF1 inhibitor: 8.6

Results for CC(C)OC(=O)CSc1nnnn1-c1ccc2c(c1)OCCO2 ?
SF1 inhibitor: -69.0

What do the screens show for `CC(=O)c1ccc(N2CCN(C(=O)c3cc4c(=O)n(C)c5ccccc5c4n3C)CC2)cc1`?
SF1 inhibitor: 47.6

How did CC(C)Sc1nnc(Nc2ccccc2)s1 do in these assays?
SF1 inhibitor: -105.8

What do the screens show for `O=C(Nc1nc2ccccc2s1)c1ccc(Cl)s1`?
SF1 inhibitor: -98.4

How did c1ccc(-c2csc(Nc3cccnc3)n2)nc1 do in these assays?
SF1 inhibitor: -56.6

What do the screens show for `COC(=O)C1=C(CN2CCN(C)CC2)NC(=O)NC1c1cc(C)ccc1C` (stereo not drawn)?
SF1 inhibitor: 3.3

What do the screens show for `Cc1scc(C(=O)Nn2cnnc2)c1-c1ccccc1`?
SF1 inhibitor: 0.9

Results for C/C(N)=C(/C#N)C(=O)CSc1ccc2c(c1)OCCO2 ?
SF1 inhibitor: -57.9

Results for Cc1ccccc1-c1nc2cc(N)ccc2o1 ?
SF1 inhibitor: -57.8

Results for COC(=O)c1ccc(CSc2nnnn2-c2ccccc2)o1 ?
SF1 inhibitor: 5.7

What do the screens show for `Cn1c(=O)c2c(ncn2CCCNC2=CC(C)(C)CC(=O)C2)n(C)c1=O`?
SF1 inhibitor: 8.4

What do the screens show for `N=C1C(c2nc3ccccc3s2)=C(O)CN1Cc1ccco1`?
SF1 inhibitor: -51.5

How did Nc1nonc1-c1noc(N2CCCCC2)n1 do in these assays?
SF1 inhibitor: -53.5

Results for CCCCS(=O)(=O)/C=C\C=C/S(=O)(=O)CCCC ?
SF1 inhibitor: 95.8*

Results for COc1cc(CC(NC(C)=O)C(=O)NC2CCN(c3nc(C)cc(C)c3C#N)CC2)cc(OC)c1 (stereo not drawn) ?
SF1 inhibitor: 71.4*

How did CCCCOc1ncnc2c1[nH]c1ccc(F)cc12 do in these assays?
SF1 inhibitor: 49.9*

Results for CCN(CC)c1ccc(C(=O)Nc2cccc(F)c2)cc1 ?
SF1 inhibitor: -54.3

Results for CC1(C)CC(=O)C(C=Nc2ccc(O)cc2)=C(O)C1 ?
SF1 inhibitor: -51.4

What do the screens show for `COc1ccc(NC(=O)c2oc3ccccc3c2C)c(OC)c1`?
SF1 inhibitor: -57.5

What do the screens show for `Cc1csc2nc(CNS(=O)(=O)c3ccc4c(c3)CCCC4)cn12`?
SF1 inhibitor: -14.5

How did CCC(Oc1ccc(C)c(C)c1)C(=O)O (stereo not drawn) do in these assays?
SF1 inhibitor: -0.2

Results for CSCc1nnc(NC(=O)c2ccc(S(=O)(=O)N(CC(C)C)CC(C)C)cc2)o1 ?
SF1 inhibitor: 48.1*

What do the screens show for `CC(=NC1CCCC1)c1c(C)[nH]n(-c2nc3ccccc3s2)c1=O`?
SF1 inhibitor: -70.8

How did CCC(OC(=O)c1ccco1)C(=O)NCc1ccco1 (stereo not drawn) do in these assays?
SF1 inhibitor: 13.3

Results for CCOC(=O)c1nnn(-c2nn3nnnc3c3ccccc23)c1C ?
SF1 inhibitor: 0.2

Results for Cc1ccccc1NC(=O)CSc1[nH]c(=O)cc(C)c1C#N ?
SF1 inhibitor: 0.0

How did O=C(CN(c1ccc2c(c1)OCCO2)S(=O)(=O)c1ccccc1)NCc1ccco1 do in these assays?
SF1 inhibitor: -4.4

What do the screens show for `O=C(Nc1ccc(Nc2ccccc2)cc1)c1ccc(Br)o1`?
SF1 inhibitor: -47.3

What do the screens show for `CCOC(=O)c1cccc(NC(=O)c2cc3sccc3n2C)c1`?
SF1 inhibitor: -55.2

Results for O=C(CCc1nc(-c2ccccc2F)no1)NCCc1ccccc1Cl ?
SF1 inhibitor: -2.1

How did COC(=O)Cn1c(CCS(=O)(=O)c2ccc(C)c(C)c2)nc2ccccc21 do in these assays?
SF1 inhibitor: 14.3

What do the screens show for `CCOC(=O)c1sc(NC(=O)C2CC2)nc1C`?
SF1 inhibitor: -7.9

What do the screens show for `Cc1nnc(NC(=O)c2ccc(S(=O)(=O)N(C)Cc3ccccc3)cc2)o1`?
SF1 inhibitor: 22.2

Compound activity as filed in PubChem.
